Over roughly 68,000 sequences, “fluorescence intensity (a.u.)” has its median near 9,100; the highest 2% begin near 16,000. The sample as a whole holds a higher share of the highest values than the screen did.

In the assay the target is OsWRKY34 (Oryza sativa, UniProt Q0JBA9 1-250). In words: protein-binding microarray (RPBM); PBS, 2% BSA, 51.3 ng/ul salmon testes DNA, 50 uM zinc acetate, 200 nM TF, 25 C, 1 h; high values mean tight binding. Conditions: protein: recombinant; tags: N-terminal polyhistidine and DsRed monomer fusion (pET32a); label: CyDye5-dUTP incorporated in the synthesized complementary strand; 3' TTTTT single-stranded linker to array surface; dsDNA, one strand shown. In outline: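 Ni–NTA purification followed expression in E. coli BL21-CodonPlus of transcription factors fused N-terminally to a polyhistidine tag and DsRed. At 200 nM in PBS with 2% BSA, salmon testes DNA and 50 µM zinc acetate, the protein was incubated for 1 h at 25 °C with a custom Agilent array that had been primer-extended with Cy5-dUTP and blocked with 2% BSA. After washing, the array was read on an Axon 4000B scanner. The binding signal is per-feature fluorescence intensity in arbitrary units.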
OsWRKY34, sequence (Q0JBA9 entry or part of it): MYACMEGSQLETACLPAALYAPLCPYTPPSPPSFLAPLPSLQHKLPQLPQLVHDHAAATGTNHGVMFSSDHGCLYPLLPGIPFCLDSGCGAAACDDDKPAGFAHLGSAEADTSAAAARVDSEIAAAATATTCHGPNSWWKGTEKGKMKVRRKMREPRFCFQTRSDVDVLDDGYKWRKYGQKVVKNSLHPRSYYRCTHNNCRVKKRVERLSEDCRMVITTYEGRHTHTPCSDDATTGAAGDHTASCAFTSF
With “TGGTGGAGAAGCTAATGAAGAGGGTGTTTTGTTGACTATGCGGAGTCACCTAGTGCAG”, the binding signal is 8500 fluorescence intensity (a.u.).
In the case of “GTTACATTCTTGTTCAGTCCTCACTACTCATCCCTACAATCGGAGTCACCTAGTGCAG” it was 11500 fluorescence intensity (a.u.); in that of “CCCACTATCATCCGTCATCCGTGCAACGCACGGGCATTATCGGAGTCACCTAGTGCAG”, 9340 fluorescence intensity (a.u.); in that of “CGTTTTTTAATAGATGACGCCATTGACTTTTTCTCACATACGGAGTCACCTAGTGCAG”, 11000 fluorescence intensity (a.u.).
In the case of “TCCGTTTTTTAATAGATGACGCCGTTGACTTTTTCTCACACGGAGTCACCTAGTGCAG” it was 31700 fluorescence intensity (a.u.).
Next, “GTCTCACCGGAGCTCCGCCGCCGCCGCCGCCGTTTTCTCCCGGAGTCACCTAGTGCAG”: 25700 fluorescence intensity (a.u.); “GCCGCGGCGGAGCTCCCGTTTCCGTTGCCGTCTCCGGCGCCGGAGTCACCTAGTGCAG”: 11000 fluorescence intensity (a.u.); “CTCCCGCCGTCTCCGTCACCGTCTACCGTTTGCTCCAGTGCGGAGTCACCTAGTGCAG”: 9530 fluorescence intensity (a.u.).
As to “CTCCGTTTTTTAATAGATGACGCCGTTGACTTTTTCTCACCGGAGTCACCTAGTGCAG”, the binding signal is 27800 fluorescence intensity (a.u.).
Consider “CTGGGTGTGGGTGTGGGTCTGGGTCTGGGTGGAAGAGGAACGGAGTCACCTAGTGCAG”, for which the binding signal is 21200 fluorescence intensity (a.u.).
Turning to “AACCTACTAGCTAGCTTAGTGTACTCTGTGTACTGTATATCGGAGTCACCTAGTGCAG”, the binding signal is 8190 fluorescence intensity (a.u.).
Next, “TACGTTTCAGTTGTGCTTGTTCGGACCTTTCGATTTCTTTCGGAGTCACCTAGTGCAG”: 13900 fluorescence intensity (a.u.); “GCTTCTACAATCGGATGGATTCACCATTGATTCTCGTTTTCGGAGTCACCTAGTGCAG”: 8940 fluorescence intensity (a.u.); “TTGGTTTGTATTGCGTTGTTTTGCACTTTTGTTTGTTGTGCGGAGTCACCTAGTGCAG”: 8300 fluorescence intensity (a.u.).
Next, “GGTAGATTATATTAGGTTTTTCTTCGTGTTGTATTCACGACGGAGTCACCTAGTGCAG”: 8720 fluorescence intensity (a.u.); “CTAATCCTCCTGCTCCATCTCGATCCACATAACGATCCACCGGAGTCACCTAGTGCAG”: 8470 fluorescence intensity (a.u.).
Regarding “TATACTCCTTATCTTGGATTGGTAGTCTTTAGTTTGCTTTCGGAGTCACCTAGTGCAG”, the binding signal is 9320 fluorescence intensity (a.u.).
As for “AAACCCTAGCTCCGGATTCTTCTCCTCTCCTCCTTTCTTCCGGAGTCACCTAGTGCAG”, the binding signal is 8070 fluorescence intensity (a.u.).
In the case of “CATCGCCTCCGCTTCTGCTTTTTTTTTTCTTTTTTCTCGTCGGAGTCACCTAGTGCAG” it was 10200 fluorescence intensity (a.u.); in that of “GAATTGATCTCATGCATGCCAACCCTTCTAGCAATCTATCCGGAGTCACCTAGTGCAG”, 9310 fluorescence intensity (a.u.).
In the case of “GAGGTCTACTGTTATTGGGGATTCTTTTTGGGTGGGGTGGCGGAGTCACCTAGTGCAG”, the binding signal is 31300 fluorescence intensity (a.u.).
Take “GGAGTGTTTCTGTTGTTGCATGTGATGAGTGCATTATCATCGGAGTCACCTAGTGCAG”: the binding signal was 11000 fluorescence intensity (a.u.).
Next, “CGTCATATTTGCACCGTTTGGGTAGGGTGGGGATGGGGTGCGGAGTCACCTAGTGCAG”: 18700 fluorescence intensity (a.u.).
In the case of “GCTTGCTTGGTTGGTTGGTGGAGCTTGGGAGTTGAGGTCACGGAGTCACCTAGTGCAG”, the binding signal is 11500 fluorescence intensity (a.u.).
Next, “AAGGCGGGAGGTTGAGAGAGAGATAAGGGAGAGAGAGGGGCGGAGTCACCTAGTGCAG”: 8120 fluorescence intensity (a.u.); “GCTCAGATTGTTCATCAAGTTTTTCCTCTGTGCTCTGTTTCGGAGTCACCTAGTGCAG”: 8890 fluorescence intensity (a.u.); “TTCCACACAATGTGCTAAAAGTTTGACTTTTACACGTCCACGGAGTCACCTAGTGCAG”: 14500 fluorescence intensity (a.u.).
In the case of “ACCACCCTACCTAGCTTAGAATATTTACCATGCATTCTCTCGGAGTCACCTAGTGCAG” it was 11100 fluorescence intensity (a.u.); in that of “TCATTGTTCTCACTTCCTCGTCTTGAGCACTTGAGTCTCTCGGAGTCACCTAGTGCAG”, 8420 fluorescence intensity (a.u.); in that of “TTTTCTTTCCTTTATTATTTTCTTTATCCTTTTTTTCTCCCGGAGTCACCTAGTGCAG”, 9250 fluorescence intensity (a.u.).
In the case of “CCATGTCCGGATTCTCTAGGATTGCCTCCAATTTCTTCGCCGGAGTCACCTAGTGCAG” it was 8890 fluorescence intensity (a.u.).
Regarding “GAGGTAGTGGTTTAGAGGAGGAGGCGGAGAAGAGGAGGGACGGAGTCACCTAGTGCAG”, the binding signal was 9020 fluorescence intensity (a.u.).
For “AGGGGAGAGGAGGGGAGGCGGCGCGGCGGCGAGGAGGGGACGGAGTCACCTAGTGCAG”, the binding signal was 10200 fluorescence intensity (a.u.).
In the case of “GAGTGCCATTGAATCCTTCTGTTGCGTTGACCACCAAATGCGGAGTCACCTAGTGCAG” it was 16500 fluorescence intensity (a.u.).
In the case of “TTCAAAATGTTTGACACCGTTGACTTTTTAACACATGATCCGGAGTCACCTAGTGCAG” it was 32400 fluorescence intensity (a.u.); in that of “GGTAGGATTGTACTTTTTTTTTTTTTGGGACGGAGGGGTACGGAGTCACCTAGTGCAG”, 10100 fluorescence intensity (a.u.).
Next, “GTACGCAACTTGTCCGCAGCCGCGACCCCGACCCGACCCGCGGAGTCACCTAGTGCAG”: 8200 fluorescence intensity (a.u.).
As to “TCTGCGCTCCCGCATGCCGGCCGCTGAATCATCGTCAATCCGGAGTCACCTAGTGCAG”, the binding signal was 9000 fluorescence intensity (a.u.).
On to “ATTTATTTTGGGATGGGGAGGGAGACAACTACAGTGTTTCCGGAGTCACCTAGTGCAG”, for which the binding signal was 18200 fluorescence intensity (a.u.).
Regarding “ATCAATCTATTAGAATACTTATTACTGTATCTACTTATGTCGGAGTCACCTAGTGCAG”, the binding signal is 8690 fluorescence intensity (a.u.).
In the case of “GAGGAGGTGGTGGCGCGGCGTTCTTGGGGCTGGAGAGGGTCGGAGTCACCTAGTGCAG” it was 8790 fluorescence intensity (a.u.); in that of “GGTTAGAGATACATACATATTATACCTGATTCACCTCACTCGGAGTCACCTAGTGCAG”, 8060 fluorescence intensity (a.u.); in that of “TAGTCTTTTCCATGTCATGTGATCATGTGTGGAGTTGATTCGGAGTCACCTAGTGCAG”, 8550 fluorescence intensity (a.u.).
With “TCGGTGGGTGGTTGGGGATATTGCAAAAAGTATATAAAAACGGAGTCACCTAGTGCAG”, the binding signal was 15800 fluorescence intensity (a.u.).
For the sequence “TAGCTCCATTGTTCGATCTCATCTCCCTTAGCTAGCTACTCGGAGTCACCTAGTGCAG”, the binding signal is 8130 fluorescence intensity (a.u.).
Consider “AGTCTTTTTTCATCACATTAACCTATTATACACACATAACCGGAGTCACCTAGTGCAG”, for which the binding signal was 9110 fluorescence intensity (a.u.).
In the case of “AGCTTCAACCTCTTGTAACTTTCCTTTGAGTATATCTCTCCGGAGTCACCTAGTGCAG” it was 10200 fluorescence intensity (a.u.); in that of “ACCTTCACTATTTTTTTTGATTTTTTTCTTTTTTTTTTAACGGAGTCACCTAGTGCAG”, 12200 fluorescence intensity (a.u.).

Values taken from publication PMC7819943, “Rice protein-binding microarrays: a tool to detect cis-acting elements near promoter regions in rice”.
